# In PubChem BioAssay AID1508600 (Functional Genomics Laboratory (NCATS/FGL), 2020):
# In all, about 53,000 sequences went through this assay and about 3,700 (7%) were called active. The entries come from a sample that favours actives as a whole. Unmarked numbers belong to inactive results.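 Rule for the calls: active = gene knockdowns whose robust z-score for IL-1 alpha signal is at least 2 or at most -2, so actives lie on both sides; inactive = the rest.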
# Experiment: Components of the Cytosolic LPS Sensing Pathway: Gene Identification via Genome-wide siRNA Screen;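 note: robust z of the log signal after scaling to non-targeting control siRNA wells of the plate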
# Details: RAW264.7 macrophages, IL-1a HTRF, actives lie on both sides, screened at 100 nM (by protocol), cells primed 5 h with Pam3CSK4 first
# In short: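 Mouse macrophage line RAW264.7 is transfected with siRNA (100 nM final), grown 48h, primed with TLR ligand Pam3CSK4 5 h and given intracellular LipidA 24 h. IL-1a in supernatant is read by HTRF and viability by luminescence.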
row,Sequence,z-score
1,GGGAAGGAGAGUAUUCCAATT against Mrpl14,3.44 (active)
2,GGAAACGUGGGCAUGAUCATT against Olfr944,-0.239
3,GGUUUGAAGUGUUGACAUUTT against Fam126a,-0.474
4,GGAAAAAGAUGCGACAAUGTT against A930012O16Rik,-1.01
5,GGCUUCCCGGAGUAACAAUTT against Dlgap1,-0.742
6,GGAUGACUGUAUCUGUACUTT against Ttc3,0.0197
7,GGCUUUCGUUUACAACAAGTT against Naglu,-0.414
8,GGAUCAGGAGCUGUUUGGATT against Adamtsl4,1.05
9,GCCAAACGCAUCAUGGAAATT against Arglu1,-0.59
10,CCAAAGUUCCCUUAGCCAUTT against Cntrob,0.12
11,GGACGAUGUAUUGUUAUUGTT against Lrp10,1.49
12,CCUACGUCCAGUAGUGCAGTT against Ahdc1,1.43
13,GGUGUACCUUGGGACUUACTT against Prpf18,-2.84 (active)
14,GCUUUAGUGACGGCUCGAATT against Zscan2,2.07 (active)
15,GAGCCAAAUCAGGAACAGCTT against Trim29,1.4
16,GCUGAAAUAUGUGAGAGCATT against Sdcbp,0.016
17,GGACGGCAGAAAGCAUUUATT against Olfr317,0.693
18,GGACAAACUCCGAGACUCCTT against Utf1,-0.339
19,GGCCUAUUUUUUCAUAGUUTT against Ptprs,0.0729
20,GGGUCUCAGCAGUGCAAACTT against Txnip,-0.486
21,CGCGGUGGAGCUUCGAGAATT against Nrtn,0.374
22,GCCUUAAUGCUUCAAGGUGTT against Hspd1,0.021

row,Sequence,z-score
1,CCUAAAAGACUUCAUCCGUTT against Kcnh8,2.32 (active)
2,GGAUGUAUGAUGCAGUUAUTT against Olfr1211,1.89
3,CCUCGUCGAGUGGAAAAUUTT against Pxylp1,-0.574
4,GGUCUUGCUGUUCGAAGAATT against Gsx1,0.417
5,GUGUGGACAACUCCUGAGUTT against 9630041A04Rik,-1.14
6,GGAAGAAUGUGGGUAAAGATT against Gimap9,-2.01 (active)
7,GGAACUGACUCUUGAAAAUTT against Cd14,0.367
8,GCUGUGUGGACAAAGUCUGTT against Clec4b1,-0.398
9,GGUCUUACGCAAAACGGUCTT against Csf1r,2.86 (active)
10,GCAGCUGUCAUGUAUACAGTT against Olfr59,-0.867
11,GGACUAUAUGAGAUAAACUTT against Pask,0.371
12,GCAGGUUCACGACACCAACTT against Sv2a,-1.35
13,GGAAGACAUGAAAUUGUUCTT against Psma3,-2.69 (active)
14,GGGAAAGAUUCAUGUUACUTT against Mug2,-0.804
15,GCAAGCCAACUGACCAUCATT against Nudt2,0.486
16,GCUUACAGCACAACAACAUTT against Ubap1,-0.00967
17,CCCUAGGUCAUAGCUUGACTT against Crtc1,1.58
18,GGUUGGUCAGAUGAAGGGUTT against Adgrf3,-0.638
19,GGAGAAAUAAGUGCAGGUGTT against Rhox2a,-0.622
20,GGUGAAGCUGAAGAAGUACTT against Chst12,0.975
21,CCCAAAACUCUAGCUACUATT against Olfr824,-3.03 (active)
22,CCUAACACUAGUCUCAGAATT against Olfr873,0.192

row,Sequence,z-score
1,GGAUUAUGCAAGUUACAUUTT against Nsf,-0.63
2,GGCCAGUCAAGGUUGGAUUTT against Gpr152,-0.32
3,GGAAGCUAUAUAUCAAGAATT against Tcea1,0.69
4,GCAUGUUUUACAGUGUUCATT against Rxfp1,2.7 (active)
5,GGUUCCUCAAGAUCAUCAUTT against P2ry13,0.051
6,CUCUAUCUCAUUGCAGUCCTT against Olfr671,-0.0809
7,CACUGAACAGAUCAGAGCATT against Fam189b,-2.44 (active)
8,GGAGCUCUUGGAUAUAAAATT against Eif4enif1,0.223
9,GCACGGCCCUACUUUAUAGTT against Trim33,-1.43
10,GCCCUUUUACGGCAACAGATT against C2cd5,-1.48
11,GCUGAACGAUGACUAUCCCTT against Cryba4,2.2 (active)
12,GCUAGGAUGUCUGAAAGAGTT against Ccdc178,0.266
13,GCCUAAGAAAUUAGUGAAUTT against Rflna,0.204
14,GCCAGUACGAAGUGAUCUGTT against Ackr4,2.8 (active)
15,GCAUAGCAGAGAUGAUUCUTT against Trip12,2.15 (active)
16,GGAACGUACAGGAUAAUCUTT against Krt79,4.28 (active)
17,GGAUAAUGGAGCAAAUUGCTT against Slc22a1,-0.522
18,GCCGCUUAGAGGCUCAUCUTT against Nfe2l2,-1.86
19,CCAUACAAUAAGAGUGCUATT against Clec4a4,0.936
20,GGGCUCUUGCCAGAAAACGTT against Rsph3a,-0.524
21,GGUCGUGUUCGAGCAAACCTT against Tpi1,-0.725
22,GGCUUUGAACACCAGUGAATT against Rpp21,-0.453

row,Sequence,z-score
1,GGAAACUUUUACUUCACAGTT against P3h1,-0.322
2,CGCUCGUUACCUAAAGCAGTT against Nwd1,-2.78 (active)
3,GGUCCACACCAGACAUCAATT against Wfdc5,0.263
4,CCUAAAAAGAGGAAAAGGGTT against Psg29,-0.254
5,GGCCUACAGGACAAAGUUUTT against Comt,0.394
6,GGUUCCAUGUUCAGAAUUUTT against Alg9,2.04 (active)
7,GGUGAAGCCAGUUUCUUUATT against Traf3ip2,0.107
8,GCGGAGUGUGAAACACUGATT against Ccdc32,0.842
9,GGCUUCUUCACUGAAAUUCTT against 1700074P13Rik,-1.1
10,GGACUUGCCACCCAGGAAATT against Apba3,-0.175
11,GGCGCAAAUACUUCUUCAUTT against Nrg1,0.533
12,CGUGAGGUUAUGAUGUAUUTT against Gm5444,-1.3
13,GGAAGAGGAACAGUUAGCCTT against Zfp553,-0.24
14,GGUGUUGAAAGUCAUUGUGTT against Med27,-0.196
15,GCACUUACCGGAUCCAUUGTT against Clk4,-0.793
16,GGUGGGAAGAUAGAUAAAATT against Mamstr,3.28 (active)
17,CCCUGUAUAUUGCAUUUCCTT against Pcdhb21,0.198
18,GUUAUUUGUAUGGUGAGAUTT against Hpcal1,-1.06
19,GGGCCUCCUGUAAACAUCCTT against D630039A03Rik,0.884
20,GGGUAUUUCCUGGUGGAUUTT against Mrps6,0.221
21,GGAAGUCAACAAUGCAUUCTT against Olfr1451,-0.133
22,GCUAUGGUAGCUGAUAACATT against Rell1,1.21

row,Sequence,z-score
1,GGAGGAUGGUGCCAACAUUTT against Psmc3,-2.02 (active)
2,GGUAUUUAGAAACAUCAGUTT against Wls,-2.16 (active)
3,GGCCAAAGUCCAUUCAUUCTT against Olfr1120,1.31
4,GGACUUAUCUCAUCCAAGATT against Gm9946,0.39
5,GCUCGUUUGAUGCUGUCUCTT against Prkag1,-1.17
6,CCUUCUACCUCACCUUACGTT against Tmem186,-1.23
7,GCCAACAAAGUGAUCGAAGTT against Fkbp10,0.175
8,GGAGAUUUCCCGACUUAACTT against Tnip2,1.68
9,GGUUCUUCCCACAGAAGACTT against Pggt1b,0.176
10,GGUACAACUGCUCAUUUUUTT against Rhbdd1,-0.0082
11,GGUCCCAGUCAUUAUCCACTT against Gdap1l1,2.43 (active)
12,GGAGAGCAGUGAUAACCAGTT against Cracd,2.06 (active)
13,CGACUCCAUGUGGACUUAUTT against Gca,-1.16
14,CGAGCUUUCACUGCUACAGTT against Ppargc1b,-1.35
15,CGUGCUAGUGACCAUUUACTT against Limch1,0.625
16,GCUUGGAUUGAGCUUUACATT against Pid1,3.53 (active)
17,GGUGCUUUGUAAACUGUCUTT against Slc26a11,-2.99 (active)
18,GCCCAGAAUAGACAAACCGTT against Wfdc15b,-1.95
19,CUCACAAGUCAAAGCCUACTT against Zfp182,0.121
20,GGAGUUUCAACUCUUCUUCTT against Necab2,-0.576
